Experimental findings from PubChem BioAssay (NCI) are described below.

Where “and” joins values, the source holds several entries; their conditions need not be identical. Equal entries are not always repeated. This is part of a sample that, as a whole, favours compounds with a hit. Of some 83,000 tested, about 20% had one in any assay.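 Cell lines were cultured in 96-well plates, exposed to a single compound concentration, and assessed for percent growth 48 hours later.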 Calls of active or inactive are those of the source. Rule for the calls: active = growth percent below 10; inactive = the rest.

This experiment relates to HL-60(TB) leukemia. In words: NCI-60 one-dose screen, 48 h (100 = growth as untreated, 0 = no growth, -100 = all killed). The following applies: 10 µM unless noted.
For the compound `CCCCN(CCCC)CCCOC(=O)c1ccc(N)cc1`, the growth was 76.4% (inactive).
With `O=C(Nc1ccncc1)C(=O)c1cn(S(=O)(=O)c2ccc(Br)cc2)c2ccccc12` the figure was 15.3% (inactive); with `COc1ccc(C(=O)N2NC(=O)/C(=C/c3ccc(F)cc3)N=C2c2ccccc2)cc1`, 3.84% (active); with `COc1cc(C(=O)NC(=S)NCc2ccncc2)cc(OC)c1OC`, 89.7% (inactive).
For `Cn1c(-c2c(N)n(CCCN3CCOCC3)c3nc(C#N)c(C#N)nc23)nc2ccccc21`, the growth is -82.3% (active).
For the compound `COc1ccc(C(c2cc(OC)c(OC)c(OC)c2)N2CCN(c3ccccc3)CC2)cc1` (stereo not given), the growth was 67.1% (inactive).
To `Cc1cc(C(=O)O)c(N)c(C)n1` belongs 102% (inactive).
With `N#CC1=C(N)Oc2c(sc3c(Br)cccc23)C1c1ccc(Cl)cc1` (stereo not given) the figure was -7.34% (active); with `CCCCCCCCOC(=O)c1ccc(O)c(OC)c1`, 30.9% (inactive); with `c1csc([C@@H]2C[C@@H]3Cc4ccc5ccccc5c4N2O3)c1`, 104% (inactive).
To `CCOC(=O)N1CCN(CCCCOc2ccc(C(C)(C)CC)cc2)CC1` belongs 79.1% (inactive); to `CCOC(=O)c1c2c(n3ccc(C)cc13)C(=O)c1ccccc1C2=O`, 76.1% (inactive).
For `CC(C)=CCc1cc2c(cc1O)C1=C(C(=O)C3=C(NCCS3(=O)=O)C1=O)C(C=C(C)C)O2` (stereo not given), the growth was -35.2% (active).
As for `COc1cc(/C=C2\C(=O)N(Cc3ccc(Cl)cc3)c3ccccc32)cc(OC)c1OC`, the growth was -13.5% (active).
With `CC1(C)CC(=O)NC1=O` the figure was 111% (inactive).
To `Cc1nc2cc(Nc3nc(N4CCOCC4)nc(N4CCN(C)CC4)n3)ccc2n1Cc1ccccc1` belongs 103% (inactive).
For the compound `COc1cc(-c2cc3ncccc3c3nc(N)c4cccnc4c23)cc(OC)c1OC`, the growth is 6.71% (active).
To `O=[N+]([O-])c1ccc(-c2nc(N3CCOCC3)c3c4c(sc3n2)CCCC4)cc1` belongs 92.2% (inactive).
With `O=C1NC(c2ccc(Cl)c(Cl)c2)=C/C1=C\c1ccccc1` the figure was 94.1% (inactive); with `O=C1C=C(C(O)c2ccc(O)cc2)C(=O)c2ccccc21` (stereo not given), 98.4% (inactive); with `COC(c1ccc2c(c1)OCO2)C(C)Br` (stereo not given), 94.7% (inactive).
In the case of `O=C(N/N=C/c1c(Cl)cccc1Cl)c1cccnc1Nc1cccc(C(F)(F)F)c1`, the growth was 28.1% (inactive).
For the compound `COc1cccc(/C=N/Nc2nc3ccccc3s2)c1OC`, the growth is 49.9% (inactive).
With `C=C(C)[C@@H]1CC[C@]2(CN)CC[C@]3(C)[C@H](CC[C@@H]4[C@@]5(C)CCC(N)[C@@](C)(CO)[C@@H]5CC[C@]43C)[C@@H]12` (stereo not given in full) the figure was -66.1% (active).
With `Cn1cnc([N+](=O)[O-])c1Sc1ncnc2nc[nH]c12` the figure was 73.5% (inactive) and 91.7% (inactive); with `COc1ccc(/C=C2/SC(=Nc3c(C)nn(-c4ccccc4)c3N)NC2=O)cc1`, 16.6% (inactive).
To `O=C(N/N=C/c1ccc2c(c1)OCO2)c1ccncc1` belongs 115% (inactive) and 225% (inactive); to `CC(=O)c1cc(O)c2ccccc2c1O`, 63.9% (inactive); to `Cc1nn(-c2ccccc2)c(N2CCOCC2)c1-c1nc2ccc([N+](=O)[O-])cc2[nH]1`, 77.1% (inactive).
Turning to `COc1ccc2c(c1)C(=O)/C(=C/c1cccc(OCC(=O)Nc3nc(C)c(C)s3)c1)O2`, the growth is -79.3% (active).
With `COC1C(=O)CCC2(CO2)C1(O)C1(C)OC1CCC(C)C` (stereo not given) the figure was 68% (inactive); with `CCCCn1c(=O)[nH]c(N)c([C@@H]2c3c([nH]c(=O)n(CCCC)c3=O)Oc3ccc4ccccc4c32)c1=O`, 13.4% (inactive).
With `CCN(CC)CCc1nc(-c2ccccc2)no1` the figure was 104% (inactive).
Turning to `O=C1/C(=C/c2ccc(Cl)c(Cl)c2)CN(C(=O)C(Cl)Cl)C/C1=C\c1ccc(Cl)c(Cl)c1`, the growth is -15.2% (active).
Turning to `O=C(O)CNC1=C(Cl)C(=O)c2ccccc2C1=O`, the growth was 122% (inactive).
`COc1ccc(OC)c(/C=N/Nc2ncnc3c2c(C)nn3C)c1`: the growth was 88.9% (inactive).
To `COc1cccc(NC(=O)c2cccc(-c3cc(=O)c4c(OC)c(OC)c(OC)cc4o3)c2)c1` belongs 68.7% (inactive).
With `COc1cc(/C=C2\Oc3cc(OCCCN4CCCC4)ccc3C2=O)cc(OC)c1` the figure was 72.5% (inactive); with `C#Cc1cccc(Nc2ncnc3ccc(-c4cnc(N)nc4)cc23)c1`, 34.2% (inactive); with `COc1ccc(-c2cc(-c3cc(OC)ccc3OC)nc(SCC(=O)c3ccccc3)c2C#N)cc1`, 98.4% (inactive).
